Hits are enriched below; roughly 12% of the tested compounds scored in any of these assays.
L3MBTL1 block – inhibitors of human L3MBTL1; Q9Y468; AlphaScreen L3MBTL1–H3K9me1 peptide binding; Potency, µM (titrated, usually from 57.1 µM), hits mostly inhibitors; 0.66% of 230,000 active; note: nearly all actives have a fitted effect of over 60% in size
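First, the protein-peptide complex forms for 30 min at room temperature (L3MBTL1 50 nM, biotinylated H3K9me1 peptide 75 nM). Next, compounds are pin-transferred and incubated 30 min. Finally, AlphaScreen beads are added and read after 30 min.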
HP1b binding inh – HP1-beta chromodomain-methylated histone interaction inhibition. AlphaScreen HP1-beta / biotin-H3K9me3 peptide binding. Potency, µM (series often up to 114 µM), actives largely listed as inhibitors. P83916. 0.56% of 390,000 active. AID 540317; note: nearly all actives have a fitted effect of over 70% in size
Target sequence (P83916 whole entry, looked up): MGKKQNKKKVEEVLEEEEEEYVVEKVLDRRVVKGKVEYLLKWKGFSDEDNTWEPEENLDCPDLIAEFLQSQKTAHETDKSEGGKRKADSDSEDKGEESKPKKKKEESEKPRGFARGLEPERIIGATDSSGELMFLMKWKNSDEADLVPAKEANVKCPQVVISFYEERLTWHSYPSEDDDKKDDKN
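AlphaScreen: HP1-beta (50 nM) preformed 30 min with biotin-H3(1-18)K9me3 peptide (50 nM) in PBS pH 7.4, 0.01% Tween-20. Compound added for 30 min at RT, then streptavidin donor/nickel chelate acceptor beads (10 ug/mL) for 30 min.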
Sfp PPTase inh – blocks B. subtilis Sfp PPTase activity | 3.5% of 310,000 active | Biochemical Sfp PPTase activity, qHTS | Potency, µM, hits mostly inhibitors | AID 1490;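 note: the enzyme is Sfp with the accession as filed and its product quenches rhodamine fluorescence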
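Step 1, compound plus 15 nM Sfp-PPTase, 15 min, room temperature. Step 2, add rhodamine-CoA (5 uM) and BHQ-2-YbbR (12.5 uM). Step 3, read 525/598 nm fluorescence at 0 and 30 min.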
JMJD2A Tudor – JMJD2A Tudor domain (human) inhibition | O75164 | AlphaScreen JMJD2A-Tudor / H3K4me3 peptide binding | Potency, µM (doses to about 114 µM), hits mostly inhibitors | 4.4% of 390,000 active | AID 504339; note: nearly all actives have a fitted effect of over 50% in size
G9a block – blocks human histone lysine methyltransferase G9a; Q96KQ7; G9a H3K9 monomethylation, AlphaScreen, 2 h; Potency, µM (highest dose often 102 µM), most hits filed as inhibitors; 8.8% of 350,000 active; note: nearly all actives have a fitted effect of over 75% in size
Target sequence (Q96KQ7 913-1193 limits assumed): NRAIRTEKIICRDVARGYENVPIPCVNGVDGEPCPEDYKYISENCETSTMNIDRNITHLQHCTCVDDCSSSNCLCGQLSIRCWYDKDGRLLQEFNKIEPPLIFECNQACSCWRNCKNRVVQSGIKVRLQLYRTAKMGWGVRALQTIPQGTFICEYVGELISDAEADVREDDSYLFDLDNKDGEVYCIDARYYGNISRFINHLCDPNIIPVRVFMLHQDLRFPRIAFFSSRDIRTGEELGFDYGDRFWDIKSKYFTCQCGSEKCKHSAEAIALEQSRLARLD
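Methyltransferase reactions run at room temperature for 2 h (20 nM enzyme, 500 nM biotin-H3K9 peptide, 20 uM SAM) after a 15 min compound preincubation; product detected by AlphaScreen beads and anti-H3K9me1 antibody.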
BAZ2B block – blocks human BAZ2B | AlphaScreen BAZ2B-H3K14Ac peptide displacement | 4.4% of 360,000 active | Potency, µM (doses to about 114 µM), actives largely listed as inhibitors | Q9UIF8; note: nearly all actives have a fitted effect of over 60% in size
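Compounds, titrated to a top concentration of 110 uM, were incubated 30 min at room temperature with preformed BAZ2B/acetyl-K14 H3 peptide complex (50 nM each). Proximity signal was measured by AlphaScreen after 20 min with beads.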
Hits are given with their value; 0 = inactive; ? = inconclusive; - = not tested or not shown; [ ] = dose if it differs, or a comment. Calls come from the whole dose curve; as a rule, active = well fitted curve in the direction sought with a large enough effect; inconclusive = small, poorly fitted or top-dose-only effect, or another doubt; inactive = no such curve, though single readings can be large; an effect the other way counts as inactive or inconclusive.

SMILES | L3MBTL1 block | HP1b binding inh | Sfp PPTase inh | JMJD2A Tudor | G9a block | BAZ2B block
CNC(=S)NNC(=O)COc1cccc(C)c1C | 0 | 0 | 0 | 39.8µM | 7.94µM | 0
CCOC(=O)CSc1ccc2nnc(-c3ccncc3)n2n1 | 0 | 0 | 0 | 0 | ? | 0
Cc1ccc(C(=O)Cn2c(=N)n(CCN3CCOCC3)c3ccccc32)cc1 | 0 | 0 | - | 0 | 0[0.501 µM] | 0
O=C1Nc2cc(Cl)ccc2Nc2cscc21 | - | 0 | - | 0 | - | -
COc1cc(CN2CC(=O)N(c3ccccc3Cl)C2=S)cc(OC)c1OC | - | 0 | 0 | 0 | 0 | 0
CC(C)N(C1=N/C(=C\c2ccco2)C(=O)N1c1ccccc1)C(C)C | - | 0 | 0 | 0 | ? | 0
Cc1cc(O)c2c(C)c(CC(=O)NCc3ccccc3Cl)c(=O)oc2c1 | - | 0 | - | 0 | 0 | 0
COc1ccc(Cl)cc1NC(=O)Cc1coc2c(C)c(C)ccc12 | - | 0 | - | 0 | 0 | 0
COc1ccccc1CN1CCN(Cc2ccc3ccccc3c2)CC1 | - | ? | ? | 8.9µM | 7.9µM | 22µM
O=C(NCc1ccc(Cl)cc1)C1CCN(S(=O)(=O)c2ccc3c(c2)CCCN3C(=O)C2CCC2)CC1 | - | 0 | - | 0 | 0 | 0
CC(C)c1nccn1S(=O)(=O)c1cc(Cl)ccc1Cl | 0 | 0 | 0 | 0 | 0 | 0
COCCCNC(=O)CCCCn1c(=O)c2ccccc2n(CC(=O)Nc2ccc(C)cc2C)c1=O | - | 0 | - | 0 | 0 | 0
CC(C)C(=O)NC(=S)Nc1ccccn1 | 0 | 0 | 0 | ? | 56.2µM | 0
COc1cc(/C=C2/C(C)=C(C#N)c3nc(N)c(C#N)c(C)c32)ccc1OCC(=O)O | ? | 0 | ? | 0[11.4 µM] | - | 45µM
Cc1ccc(C(=O)NCCCNC(=O)c2ccccc2F)cn1 | - | 0 | 0 | 0 | 0 | 0
O=C(COc1ccccc1)Nc1sc2c(c1C(=O)NCc1cccnc1)CCCC2 | 0 | 0 | 0 | 0 | 0 | 0
Cc1ccc(Nc2nc(N)nc(CN3CCCCCC3)n2)cc1 | ? | 0 | 0 | 50µM | ? | 11µM
O=C(C1=C(O)C(=O)N(CCCN2CCOCC2)C1c1ccccn1)c1cc2ccccc2o1 (centres undefined) | 0 | 0 | 0 | 0 | 40µM | ?
O=C(c1ccco1)N1CCN(C(=O)c2ccc(COc3ccc4c(c3)CCC4)o2)CC1 | 0 | 0 | 0 | ? | 0[0.0925 µM] | 50.1µM
O=C(NCCc1c[nH]c2ccccc12)C1CCC(Cn2c(=S)[nH]c3ccccc3c2=O)CC1 (centres undefined) | - | 0 | 0 | 0 | 0 | 0
CCOc1ccc(OCCCC(=O)N(C)CC(=O)Nc2ccc(N3CCOCC3)cc2)cc1 | 0 | 0 | - | 0 | 35.5µM | 0
Cc1ccc(S(=O)(=O)NCCC(=O)Nc2ccc(C)cc2C(=O)c2ccccc2)cc1 | 0 | 0 | 0 | 50.1µM | 0 | 0
O=C(CSc1nc2ccccc2c(=O)n1-c1ccccc1)NC(=O)CN1CCCC1=O | ? | 0 | 0 | 0 | 50µM | 79µM
CCOC(=O)c1c(C)[nH]c(C)c1S(=O)(=O)N1CCC(C(=O)Nc2ccccc2CC)CC1 | - | 0 | - | 0 | 0 | 0
COC(=O)[C@H]1[C@H]2CC3c4[nH]c5ccccc5c4CCN3C[C@@H]2CC[C@@H]1O (some centres undefined) | - | - | 0 | - | - | -
SMILES | L3MBTL1 block | HP1b binding inh | Sfp PPTase inh | JMJD2A Tudor | G9a block | BAZ2B block
CN(C)CCCN(Cc1cc2cc3c(cc2[nH]c1=O)OCO3)C(=S)Nc1cccc(Cl)c1 | ? | 0 | 0 | ? | 50µM | 0
COC(=O)c1ccc2[nH]c([C@H](C)O)c([C@H](C)O)c2c1 | 0 | 0 | 0 | 0 | 45µM | 0
COc1cccc(/C=C/c2nc(C#N)c(N3CCC(C(N)=O)CC3)o2)c1 | - | 0 | - | 0 | 0 | 0
CCOC(=O)C1CCCN(C(=O)c2ccc3c(c2)OCCO3)C1 (centres undefined) | 0 | 0 | - | 0 | 0 | 0
CC1CCn2c(nc3cc(C(=O)NCc4ccc(OC(C)C)cc4)ccc32)C1 (centres undefined) | - | 0 | - | 0 | 0 | 0
CC1CCC2C(C)(C)C3CC12CC[C@]3(C)O (some centres undefined) | - | - | 0 | - | - | -
COc1ccc(N2CCN(C(=O)COCc3cc(-c4ccc5c(c4)OCO5)on3)CC2)cc1 | - | 0 | 0 | 0 | 14µM | ?
Cc1ccc(NCc2ccccc2O)c(C)c1 | - | 0 | 0 | ? | 45µM | 32µM
Cc1ccc(C)c(Nc2nc(NCc3ccco3)nc3nccnc23)c1 | - | 0 | - | 0 | - | -
Cc1cn(C)c(CC(=O)Nc2cccc(C#N)c2)c1C(=O)O | - | 0 | - | 0 | 0 | 0
O=C1c2ccccc2-c2onc3ccc(NCc4ccco4)c1c23 | 0 | 0 | 0 | ? | 0 | 0
Cc1ccc(C(=O)C2=C(O)C(=O)N(CCN3CCOCC3)C2c2ccccn2)o1 (centres undefined) | 0 | - | 0 | - | 2.2µM | ?
COc1ccc(N=C2NC(=O)/C(=C\C=C\c3ccco3)S2)cc1 | 31.6µM | 22.4µM | ? | 20µM | 7.08µM | 28.2µM
CNC(=S)N/N=C(\C)c1ccc(N2CCOCC2)cc1 | 0 | 0 | 50.1µM | 0 | ? | ?
O=C(Nc1sc2c(c1C(=O)O)CCC2)C(=O)N1CCOCC1 | - | 0 | 79.4µM | ? | 39.8µM | 50.1µM
CCc1cccc(C)c1NC(=O)CSc1nc2ccccc2nc1Cc1ccccc1 | - | 0 | - | 0 | 0 | 0
CC(C)C[C@H](N)c1nnc(S(=O)(=O)Cc2cccc(F)c2)o1 | - | 0 | 18µM | 0 | ? | ?
O=c1[nH]c(-c2ccncc2)nc2ccccc12 | 0 | ? | 14.1µM | ? | 8.91µM | 0
CCc1ccc(NC(=O)Cn2c(=O)n(CC3CCCO3)c(=O)c3cc(OC)c(OC)cc32)cc1 (centres undefined) | - | 0 | - | 0 | 0 | 0
CCOC(=O)C1=C(C)NC(=O)C1CC(=O)Nc1ccccc1 (centres undefined) | 0 | - | 79.4µM | - | 3.55µM | 0
CCc1ccc(-n2nc(C)c3c(C(=O)Nc4ccc(Cl)cc4)cc(C)nc32)cc1 | - | 0 | - | 0 | 0 | 0
Cc1ccccc1NC(=O)c1c(NC(=O)C(F)(F)F)sc2c1CCCCC2 | - | 0 | - | 0 | 8.91µM | 0
COc1ccc(/C=N/NC(=O)Nc2cccc3nsnc23)cc1 | 0 | 0 | 0 | 71µM | 0 | 0
Cc1ccc(C(=O)Nc2nc3n(n2)C(c2ccc(F)cc2)C=C(c2ccccc2)N3)cc1 (centres undefined) | - | 0 | - | 0 | 0 | 0
O=C(N/N=C/c1cc(Cl)ccc1O)c1ccc(Br)cc1 | 0 | 0 | 0 | 25.1µM | 0 | ?
COc1ncc2nc(CCc3ccccc3)c(=O)n(Cc3ccc(F)cc3)c2n1 | - | - | ? | - | 0[12.7 µM] | -
COc1ccc(-c2nsc(NC(=O)c3cccc(OC)c3)n2)cc1 | - | 0 | - | 0 | 0 | 0
COc1ccc(OC)c2sc(N3CCN(C(=O)c4ccc5c(c4)CCCC5)CC3)nc12 | - | ? | - | ? | ? | 39.8µM

Assay outcomes from PubChem.
